High-throughput results from PubChem BioAssay.
In the library only some 2.2% were active in any assay of this set; here they are far more common.
Nox1 inhibitor: inhibitors of human NADPH oxidase 1 (Nox1); Q9Y5S8; AID 1792; inhibition, % at 6.7 µM; 16,000 compounds, 0.81% hits; HT29 cells, luminol chemiluminescence ROS
PME-1 Maybr inh: inhibitors of human PME-1 in Maybridge library. Q9Y570. 16,000 compounds, 0.5% hits. AID 2291. recombinant PME-1, FP-Rh probe fluorescence polarization. inhibition, % at 9 µM; in the data active means inhibition above about 30%
Target sequence (Q9Y570 whole entry, looked up): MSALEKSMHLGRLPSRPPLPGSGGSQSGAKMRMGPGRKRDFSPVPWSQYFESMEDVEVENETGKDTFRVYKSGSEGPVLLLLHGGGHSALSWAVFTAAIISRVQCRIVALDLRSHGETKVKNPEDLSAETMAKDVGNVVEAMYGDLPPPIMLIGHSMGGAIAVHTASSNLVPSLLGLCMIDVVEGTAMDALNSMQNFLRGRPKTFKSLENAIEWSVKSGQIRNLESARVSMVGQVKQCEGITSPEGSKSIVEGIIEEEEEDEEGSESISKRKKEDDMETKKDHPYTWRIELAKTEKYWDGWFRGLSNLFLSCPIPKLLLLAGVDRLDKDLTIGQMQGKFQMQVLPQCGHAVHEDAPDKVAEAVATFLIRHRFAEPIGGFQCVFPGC
luminol inh ctr: counter-screen for Nox1 inhibitors: inhibitors of luminol chemiluminescence | HRP/luminol/H2O2 chemiluminescence counterscreen | 16,000 compounds, 0.4% hits | inhibition, % at 6.7 µM; further: reference of the scale not given here
NOTCH ag: activates NOTCH signaling in reporter cells; NOTCH signaling luciferase reporter cells, luminescence; activation, % at 2.5 µM; 15,000 compounds, 0.4% hits; AID 434982; in the data active means activation above about 2.2%
The depositor's hits bear a star; · = no result shown. Unless noted, no stated cut-off is given here; in the data, active means inhibition above about 75%; inactive means the rest.

SMILES | Nox1 inhibitor | PME-1 Maybr inh | luminol inh ctr | NOTCH ag
O=C1CS/C(=C/C(=O)c2cccs2)N1 | 7 | 0 | 4 | 0
O=C(NNc1cccc(Cl)c1)c1cccnc1Oc1ccccc1 | 41 | 0 | 100* | 0
COc1ccc(Br)c(C(=O)/C(C#N)=N/Nc2ccc(F)cc2)c1 | 40 | 37* | 0 | -1
Cc1nnsc1-c1onc(C)c1-c1nc(-c2ccc([N+](=O)[O-])o2)no1 | -39 | -1 | 3 | -1
CCC(=O)N1c2cc(Cl)ccc2-n2c(nn(C(=O)CC)c2=O)N1C(=O)CC | 88* | 1 | 2 | -1
CCn1cnc2nc(N)[nH]c(=O)c21 | -8 | -3 | -2 | -1
CC1(C)CC(Nc2ccc(Nc3ccccc3)cc2)CC(C)(C)N1 | 103* | 5 | 4 | 0
COc1ccc(-c2nc(N/N=C/c3cccs3)[nH]c(=O)c2C#N)cc1 | -3 | -4 | 3 | 0
CCOC(=O)CCc1ccc2c(c1)NC(c1cccc([N+](=O)[O-])c1)O2 (stereo unspecified) | 96* | -7 | 33 | 0
O=Cc1c(O)c2ccccc2c2ccccc12 | -107 | 31* | -5 | 0
COc1cccc(NC(=O)c2cccc3c2OCCCO3)c1 | -49 | 4 | 2 | 0
O=C(Cc1ccccc1Cl)N/N=C(/C(=O)O)c1ccccc1 | -29 | 38* | 2 | 0
Cc1noc(C)c1-c1nnc(-c2c(C)nn(-c3ccccc3)c2C)o1 | -24 | 2 | 1 | -1
CCO/C(C)=N/OC(=O)Nc1ccc(OC(F)(F)F)cc1 | -57 | 1 | -1 | -1
CCOC(=O)Cc1c(C(=O)OCC)[nH]c(C)c1C(=O)OCc1ccccc1 | -74 | 7 | -1 | 5.8*
CCn1c(CN2c3ccccc3Sc3ccccc32)n[nH]c1=S | 26 | 14 | 16 | 0
COC(=O)c1cnc(NNS(=O)(=O)c2ccc(Cl)cc2)nc1C(F)(F)F | 98* | 3 | 19 | 0
O=C(NC(=O)c1sc2ccccc2c1Cl)c1ccccc1O | -35 | -7 | 5 | 0
O=c1c2cc([N+](=O)[O-])ccc2oc2ncccc12 | 5 | 3 | -2 | 3.0*
S=c1[nH]nc(-c2cccc3ccccc23)n1-c1cccnc1 | 24 | -1 | 89* | -1
COc1cc(-c2nc(-c3ccccc3)c(-c3ccccc3)[nH]2)ccc1O | 101* | 1 | -15 | -1
O=C(NNc1nc(-c2cccs2)ns1)c1cccc(C(F)(F)F)c1 | 104* | 7 | 57 | 1
OC(CSc1nc2cccnc2s1)C(F)(F)F (stereo unspecified) | -12 | 2 | -5 | 0
Cc1[nH]c2ccccc2c1SCc1n[nH]c(=S)n1C | 7 | 34* | 1 | 0
Cn1c(-c2ccccn2)n[nH]c1=S | -21 | 1 | 96* | 0
SMILES | Nox1 inhibitor | PME-1 Maybr inh | luminol inh ctr | NOTCH ag
COc1cc(-c2n[nH]c(=S)n2C2CCCCC2)cc(OC)c1OC | 19 | 2 | 87* | 0
O=C(NNC(=O)c1ccccc1[N+](=O)[O-])c1cc2c(s1)-c1ccccc1CC2 | 3 | 4 | 18 | 2.4*
O=c1[nH][nH]c2cccc(F)c12 | 79* | -1 | 11 | -1
O=c1[nH]cc(N2CCOCC2)c(=O)[nH]1 | -27 | -2 | 26 | 0
CN1CCN(c2ccc(NS(=O)(=O)c3cccc(C(F)(F)F)c3)cc2)CC1 | 94* | 2 | 67 | 0
CC(=O)Nc1cccc(OCCOc2cccc(NC(C)=O)c2)c1 | -70 | -1 | 2 | 0
O=C(Oc1ccc(Cl)cc1Cl)C1=Cc2cc(Cl)ccc2OC1 | -30 | -5 | -4 | 0
N#Cc1c(N)c(C#N)c2c(c1-c1ccco1)Cc1ccccc1-2 | -26 | -16 | 6 | 0
CN1C(=O)c2ccc(N)cc2C1=O | -12 | 0 | 3 | 0
CC(=O)O/N=C(/N)c1csc([N+](=O)[O-])c1 | -59 | 4 | 1 | -1
Cc1noc(C)c1C(=O)Nc1ccc(N2CCOCC2)nc1N1CCOCC1 | 78* | 6 | 4 | 0
Nc1ccc(C(=O)O)c2c(C(=O)O)cccc12 | 29 | 49* | 25 | 0
N#Cc1n[nH]nc1-c1ccc(OC(=O)c2ccc(Cl)cc2)cc1 | 0 | -9 | -27 | -1
O=C(C1CCCCC1)N1CC(=O)N(CCc2ccccc2)C(=O)C1 | -68 | 2 | 0 | 0
CCN(CC)c1ccc(NC(=O)c2c(F)cccc2F)c(N(CC)CC)n1 | 94* | 6 | 4 | 0
c1csc(-c2nn[nH]n2)c1 | 5 | 6 | -8 | 2.9*
CC1CN(c2ccc(NS(=O)(=O)c3ccccc3)cc2C(=O)O)CC(C)O1 (stereo unspecified) | 84* | -1 | 41 | 0
c1ccc(C2=Nc3ccccc3N=C(c3ccccc3)C2)cc1 | 10 | -3 | -5 | 0
COC(=O)CC/C(=N/Nc1ccc([N+](=O)[O-])cc1[N+](=O)[O-])c1ccc(C)cc1 | -27 | 4 | -2 | 0
FC(F)(F)COc1ccc(OCC(F)(F)F)c(-c2csnn2)c1 | -18 | 0 | -6 | 0
COC(=O)c1ccccc1NC(=S)Nc1ccc(Cl)cn1 | 18 | 6 | 98* | 0
CNC(=S)NNC(=O)c1ccccn1 | 87* | 1 | 53 | ·
c1ccc2c(c1)-c1ccccc1C2c1ccncc1 | 23 | -10 | -7 | 2.3*
C=C(C)c1ccccc(=O)c1O | -21 | 3 | -2 | 4.9*
N#C/C(=C\c1ccccn1)c1nc(-c2ccc(Cl)cc2)cs1 | -58 | 4 | -2 | 0
SMILES | Nox1 inhibitor | PME-1 Maybr inh | luminol inh ctr | NOTCH ag
O=c1c(Cl)c2oc3ccccc3nc-2c2ccccc12 | 90* | 9 | 7 | -1
O=C(O)/C=C/C(=O)NNC(=O)c1ccccc1[N+](=O)[O-] | -72 | 3 | 8 | ·
COc1ccccc1NS(=O)(=O)c1ccc(Cl)s1 | -17 | 32* | 3 | ·
CN1c2ccccc2C(O)=C(C(=O)Nc2ccc(OC(F)(F)F)cc2)S1(=O)=O | 14 | -14 | -3 | 0
S=C(NNc1nccc(-c2cccnc2)n1)Nc1ccccc1 | 86* | 3 | 2 | 0
CC1CN(c2ccccc2OC(=O)Nc2ccc(OC(F)(F)F)cc2)CC(C)O1 (stereo unspecified) | 101* | -12 | 15 | 0
Cc1cc(S(=O)(=O)NNc2ncnc3cc(C(C)(C)C)sc23)c(C)cc1Cl | 94* | -25 | -1 | 0
Cc1nc(C(F)(F)F)[nH]c(=O)c1C | -47 | -3 | 1 | 0
O=c1c2c(-c3ccc([N+](=O)[O-])cc3)onc2n(-c2ccccc2)c(=O)n1-c1ccccc1 | 94* | 1 | 2 | -1
CCOC(=O)c1nc(C)sc1-c1ccnn1C(=O)c1cccc(Cl)c1 | -16 | 5 | -6 | 0
COc1ccc(C(N)=S)cc1[N+](=O)[O-] | 2 | 4 | 1 | 1
O=C(CCN1CCC(c2ccc(Cl)s2)=N1)c1ccc(Cl)s1 | -37 | -1 | -2 | 3.4*
O=C(Nc1ccccc1NC(=O)c1c(F)cccc1F)c1c(F)cccc1F | -1 | 6 | -6 | 0
CCNc1cc(N)[n+](CC)c2n[nH]c(/N=C/C=C/c3ccccc3)c12 | -40 | 2 | 52 | -1
O=C(CSc1c(F)c(F)c(F)c(F)c1F)Nc1ccc(C2SCCS2)cc1 | -71 | 147* | 4 | 0
O=C(CSc1ccccc1[N+](=O)[O-])NNC(=S)Nc1cccc(C(F)(F)F)c1 | -50 | 13 | 3 | 0
CC(=O)c1ccc(C#CCOC(=O)Nc2ccccc2)s1 | -56 | -1 | 2 | -1
